Shown are actives, neighbours in structure and some others; about 0.84% of the full set was active somewhere.
SRC3 TRFRET art – TR-FRET detection interference compounds, artefact control for PPARgamma SRC-3 recruitment agonists, biochemical, TR-FRET ratio; TR-FRET artefact counter-screen, PPARgamma/SRC-3 format; active compounds read high; TR-FRET ratio at 8 µM; 99,000 tested, 0.39% active
PPARg SRC3 recr – PPARgamma agonists recruiting SRC-3 coactivator, primary screen, biochemical; Peroxisome proliferator-activated receptor gamma (Homo sapiens), P37231; biochemical PPARgamma/SRC-3 coactivator recruitment assay; activation, % at 8 µM; 200,000 tested, 0.26% active; in the data active = activation above about 23%;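 also: 0% = DMSO and 100% = reference agonist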
SRC1 TRFRET art – TR-FRET detection interference compounds, primary screen, artefact control for PPARgamma SRC-1 recruitment agonists, biochemical, TR-FRET emission ratio; 99,000 tested, 0.34% active; TR-FRET ratio at 8 µM; TR-FRET detection artefact counter-screen; active compounds read high; AID 1051, 2008; in the data active = TR-FRET ratio above about 2300
PPARg SRC2 recr – agonists of PPARg-SRC-2 recruitment, primary screen, biochemical, HTS; Peroxisome proliferator-activated receptor gamma (Homo sapiens), P37231; PPARgamma LBD-SRC-2 recruitment; activation, % at 8 µM; 200,000 tested, 0.34% active; in the data active = activation above about 22%;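 also: 0% = vehicle and 100% = reference agonist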
PPARg SRC1 recr – PPARgamma agonists recruiting SRC-1 coactivator, primary screen, biochemical. PPARgamma-SRC-1 coactivator recruitment biochemical assay. 200,000 tested, 0.41% active. activation, % at 8 µM; in the data active = activation above about 19%;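 also: 0% = DMSO and 100% = reference agonist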
SRC2 TRFRET art – TR-FRET signal artefacts, primary screen, artefact control for PPARgamma SRC-2 agonist project, biochemical; TR-FRET artefact counter-screen; active compounds read high; TR-FRET ratio at 8 µM; 200,000 tested, 0.4% active
PPARg SRC2 ag – agonists of PPARgamma SRC-2 coactivator recruitment, confirmation, biochemical, HTS; biochemical SRC-2 recruitment by PPARgamma; activation, % at 8 µM; shares compounds with PPARg SRC3 recr; 790 tested, 52% active; in the data active = activation above about 22%;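 also: 0% = vehicle alone and 100% = reference agonist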
PPARg SRC1 ag – PPARgamma agonists recruiting SRC-1 coactivator, confirmation, biochemical; shares compounds with PPARg SRC3 recr; activation, % at 8 µM; 790 tested, 43% active; PPARgamma–SRC-1 coactivator recruitment biochemical assay; in the data active = activation above about 20%;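 also: 0% = vehicle wells and 100% = reference agonist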
PPARg SRC3 ag – PPARgamma-driven SRC-3 coactivator recruitment agonists, confirmation, biochemical | shares compounds with PPARg SRC3 recr | biochemical PPARgamma-SRC-3 coactivator recruitment, agonist mode | activation, % at 8 µM | 790 tested, 29% active | AID 1301, 2008; in the data active = activation above about 24%;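 also: 0% = vehicle wells and 100% = reference agonist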
Target sequence (P37231 whole entry, looked up): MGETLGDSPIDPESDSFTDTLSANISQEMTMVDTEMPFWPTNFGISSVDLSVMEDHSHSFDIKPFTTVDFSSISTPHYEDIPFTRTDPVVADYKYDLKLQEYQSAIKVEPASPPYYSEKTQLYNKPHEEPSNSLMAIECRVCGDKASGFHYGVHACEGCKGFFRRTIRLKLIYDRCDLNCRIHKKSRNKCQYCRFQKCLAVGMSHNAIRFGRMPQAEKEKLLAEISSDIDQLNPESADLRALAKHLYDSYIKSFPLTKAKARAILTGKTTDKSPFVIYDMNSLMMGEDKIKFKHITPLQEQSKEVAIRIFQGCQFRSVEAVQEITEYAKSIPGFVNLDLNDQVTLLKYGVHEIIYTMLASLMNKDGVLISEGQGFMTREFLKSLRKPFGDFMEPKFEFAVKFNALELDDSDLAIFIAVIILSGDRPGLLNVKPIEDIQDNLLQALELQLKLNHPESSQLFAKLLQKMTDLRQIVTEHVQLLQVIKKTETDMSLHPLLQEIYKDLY
Target sequence (Q9Y6Q9 whole entry, looked up): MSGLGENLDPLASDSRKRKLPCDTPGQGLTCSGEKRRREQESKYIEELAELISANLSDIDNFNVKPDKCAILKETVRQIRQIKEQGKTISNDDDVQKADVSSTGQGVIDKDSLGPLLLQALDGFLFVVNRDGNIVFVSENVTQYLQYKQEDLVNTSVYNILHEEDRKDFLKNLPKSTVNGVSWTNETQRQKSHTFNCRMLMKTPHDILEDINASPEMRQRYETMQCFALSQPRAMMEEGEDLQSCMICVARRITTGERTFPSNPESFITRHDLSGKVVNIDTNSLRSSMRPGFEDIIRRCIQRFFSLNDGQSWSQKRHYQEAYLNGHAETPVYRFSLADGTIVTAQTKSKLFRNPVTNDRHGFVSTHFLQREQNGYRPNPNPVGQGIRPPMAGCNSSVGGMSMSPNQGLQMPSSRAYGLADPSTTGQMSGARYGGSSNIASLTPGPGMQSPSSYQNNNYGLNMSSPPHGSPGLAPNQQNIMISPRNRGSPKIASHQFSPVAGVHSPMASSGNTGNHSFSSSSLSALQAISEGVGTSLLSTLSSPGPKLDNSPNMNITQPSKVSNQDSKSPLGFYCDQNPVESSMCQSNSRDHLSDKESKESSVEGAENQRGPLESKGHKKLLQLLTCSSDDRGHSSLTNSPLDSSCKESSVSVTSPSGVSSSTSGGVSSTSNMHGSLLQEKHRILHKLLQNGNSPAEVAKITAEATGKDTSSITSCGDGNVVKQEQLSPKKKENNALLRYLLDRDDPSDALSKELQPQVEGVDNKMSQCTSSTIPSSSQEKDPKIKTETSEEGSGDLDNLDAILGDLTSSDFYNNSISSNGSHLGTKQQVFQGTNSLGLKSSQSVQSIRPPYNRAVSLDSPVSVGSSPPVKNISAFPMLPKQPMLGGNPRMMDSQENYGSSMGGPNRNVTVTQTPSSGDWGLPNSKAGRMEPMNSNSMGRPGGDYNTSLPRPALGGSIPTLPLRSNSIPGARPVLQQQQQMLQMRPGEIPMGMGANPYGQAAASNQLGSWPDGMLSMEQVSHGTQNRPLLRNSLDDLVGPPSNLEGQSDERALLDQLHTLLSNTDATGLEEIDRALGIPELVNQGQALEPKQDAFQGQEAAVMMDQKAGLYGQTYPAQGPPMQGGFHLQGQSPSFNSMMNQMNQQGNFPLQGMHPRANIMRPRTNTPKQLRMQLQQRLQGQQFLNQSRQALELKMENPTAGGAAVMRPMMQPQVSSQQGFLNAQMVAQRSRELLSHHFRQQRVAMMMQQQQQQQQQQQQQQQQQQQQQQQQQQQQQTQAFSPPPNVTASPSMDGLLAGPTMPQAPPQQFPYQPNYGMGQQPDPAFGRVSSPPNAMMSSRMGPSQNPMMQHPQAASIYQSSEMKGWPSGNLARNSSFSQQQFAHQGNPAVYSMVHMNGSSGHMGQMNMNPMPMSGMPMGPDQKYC
An asterisk follows results filed as active; x = not tested or not shown. Rule as the data show it, unless noted: active = TR-FRET ratio above about 2000; inactive = the rest.

SMILES | SRC3 TRFRET art | PPARg SRC3 recr | SRC1 TRFRET art | PPARg SRC2 recr | PPARg SRC1 recr | SRC2 TRFRET art | PPARg SRC2 ag | PPARg SRC1 ag | PPARg SRC3 ag
COc1ccc(/C=C2/C(=O)N(Cc3ccccc3)N=C2C)cc1 | 1500 | 4.4 | 1736 | 0.1 | 1.3 | 1595 | x | x | x
Cc1ccccc1N1C(=O)CC(Sc2nnc(-c3ccccc3)o2)C1=O (stereo not given) | x | 56.6* | x | 43.0* | 42.4* | 1855 | 48.2* | 36.0* | 31.5*
CNC(=S)N1N=C(c2ccc(C)cc2)CC1c1ccc(Cl)cc1 (stereo not given) | x | 13.9 | x | 23.2* | 6.4 | 2072* | 13.6 | 7.0 | 8.9
O=c1c2c(-c3cccs3)csc2[nH]c(=S)n1-c1ccccc1 | x | 81.7* | x | 42.6* | 64.7* | 2587* | 63.0* | 47.7* | 41.6*
N#Cc1c(Cl)nc(SCc2ccccc2)nc1-c1ccccc1 | x | 70.0* | x | 67.1* | 59.4* | 2883* | 80.3* | 65.0* | 54.2*
COc1ccccc1CNC(=O)CN(CCc1ccccc1)S(C)(=O)=O | 1672 | 4.0 | 1774 | -4.2 | 11.2 | 1530 | x | x | x
Cc1ccc(Cl)cc1-c1ccc(C=Nc2ccc(N3CCOCC3)cc2)o1 | 2494* | 27.0* | 2713* | 37.0* | 32.8* | 2256* | 47.3* | 34.2* | 27.8*
COc1c(C)cccc1C(=O)NC(=S)Nc1cccc2nsnc12 | 2881* | 36.2* | 2682* | 30.0* | 38.6* | 2472* | 90.4* | 70.7* | 60.4*
COc1ccc(C(=O)NCc2ccc3c(c2)cc(C)n3C)cc1 | 1480 | 2.3 | 1948 | 3.0 | -3.3 | 1490 | x | x | x
Cc1cc(=O)c2cc(Cl)ccc2[nH]1 | x | 6.0 | x | -2.7 | 5.5 | 1770 | x | x | x
OCCC#Cc1ccc(CN2CCN(C3CCCCC3)C(CCO)C2)cc1 (stereo not given) | 1538 | -0.1 | 1930 | 1.3 | 7.4 | 1578 | x | x | x
O=C(O)Cc1cc(C(=O)Nc2ccc(Br)cc2)sc1-c1ccccc1 | 2260* | 16.1 | 2611* | 22.5* | 33.1* | 2211* | 16.3 | 15.4 | 11.0
O=C(N/N=C/c1ccc(N2CCOCC2)o1)c1cccc(C(F)(F)F)c1 | x | 12.7 | x | 23.6* | 11.7 | 1609 | 5.6 | 3.8 | 3.9
O=[N+]([O-])c1ccc(C2Nc3cccc4cccc(c34)N2)cc1 | 1578 | 6.8 | 1856 | 17.0 | 20.8* | 1698 | 4.6 | 1.4 | 2.6
CC1CN(CC(=O)Nc2ccc([N+](=O)[O-])cc2Br)CC(C)O1 (stereo not given) | 1405 | -5.3 | 1993 | -0.4 | 1.5 | 1351 | x | x | x
CCn1c(=O)cc(SCC(=O)Nc2ccc(C)cn2)c2ccccc21 | 3211* | 25.0* | 2927* | 32.4* | 37.8* | 2341* | 28.5* | 17.3 | 19.3
Cc1ccc(-c2n[nH]c(=S)n2-c2ccccc2)cc1 | x | 17.9 | x | 5.0 | 9.6 | 1648 | x | x | x
Cc1cc(C)c(C#N)c(SCc2ccc(F)cc2)n1 | 1600 | 3.3 | 1966 | 5.8 | 5.0 | 1549 | x | x | x
COC(=O)c1sccc1NC(=S)N1CCN(c2cccc(C)c2C)CC1 | 2008 | -0.5 | 2105 | 13.6 | -3.1 | 1871 | x | x | x
COC(=O)c1sccc1NC(=O)Nc1ccc(Cl)c(Cl)c1 | x | 14.3 | x | 23.4* | 19.4* | 1921 | 8.0 | 2.0 | 4.2
O=C(NCc1ccc(Cl)cc1)C1CCN(S(=O)(=O)N2CCOCC2)CC1 | 1637 | -1.3 | 1856 | 3.2 | 7.6 | 1562 | x | x | x
Clc1ccc(Cn2cccn2)cn1 | 1454 | 0.1 | 1525 | 3.4 | -1.9 | 1516 | x | x | x
CC12CCC(C(=O)N(CSC(=S)N/N=C\c3ccccc3O)C1=O)C2(C)C (stereo not given) | x | 42.9* | x | 30.2* | 17.7 | 1953 | 45.6* | 43.5* | 24.9*
Cn1c(=O)cc(SCC(=O)Nc2cccnc2)c2ccccc21 | x | 93.1* | x | 61.9* | 66.0* | 3288* | 28.4* | 16.9 | 18.5
O=C1CCCN1CCCNC(=S)Nc1ccc(F)cc1 | 1493 | -1.6 | 1772 | 0.3 | -4.7 | 1370 | x | x | x
SMILES | SRC3 TRFRET art | PPARg SRC3 recr | SRC1 TRFRET art | PPARg SRC2 recr | PPARg SRC1 recr | SRC2 TRFRET art | PPARg SRC2 ag | PPARg SRC1 ag | PPARg SRC3 ag
CCOC(=O)c1c(N2C(=O)CC(Sc3ccccc3C(=O)O)C2=O)sc2c1CCCC2 (stereo not given) | 1541 | 3.0 | 1900 | 0.5 | -4.8 | 1590 | x | x | x
COc1ccc(F)cc1S(=O)(=O)Nc1cccc(C(=O)O)c1 | 1551 | 0.2 | 1765 | 5.9 | 1.6 | 1730 | x | x | x
CCn1c(=O)cc(SCC(=O)N2CCN(C3CCCCC3)CC2)c2ccccc21 | x | 36.5* | x | 35.2* | 19.3* | 2255* | 27.1* | 17.1 | 18.2
CS(=O)(=O)c1ccc(C(=O)Nc2ccc(N3CCCCC3)cc2)c(Cl)c1 | 1280 | 1.5 | 1810 | 0.2 | 11.8 | 1563 | x | x | x
CCOC(=O)c1c(NC(=O)C2=C(C)NC(=S)NC2c2ccc(F)cc2)sc(C)c1C (stereo not given) | 1671 | 1.1 | 1845 | 7.0 | 0.8 | 1612 | x | x | x
Cc1ccccc1-n1c(C)cc(/C=N/NC(=O)c2ccncc2)c1C | x | -5.8 | x | -6.2 | -4.1 | 1379 | x | x | x
Cc1ccc(Sc2ccc(NC(=O)c3ccc(S(C)(=O)=O)cc3Cl)cc2)cc1 | x | 33.1* | x | -0.6 | 54.2* | 1563 | 24.2* | 21.2* | 13.9

Assay outcomes (PubChem BioAssay)
